Experimental findings from PubChem BioAssay are described below.

A number with no mark means an inactive call.

Chain of Luciferin 4-monooxygenase (Photinus pyralis) (P08659 whole entry, looked up): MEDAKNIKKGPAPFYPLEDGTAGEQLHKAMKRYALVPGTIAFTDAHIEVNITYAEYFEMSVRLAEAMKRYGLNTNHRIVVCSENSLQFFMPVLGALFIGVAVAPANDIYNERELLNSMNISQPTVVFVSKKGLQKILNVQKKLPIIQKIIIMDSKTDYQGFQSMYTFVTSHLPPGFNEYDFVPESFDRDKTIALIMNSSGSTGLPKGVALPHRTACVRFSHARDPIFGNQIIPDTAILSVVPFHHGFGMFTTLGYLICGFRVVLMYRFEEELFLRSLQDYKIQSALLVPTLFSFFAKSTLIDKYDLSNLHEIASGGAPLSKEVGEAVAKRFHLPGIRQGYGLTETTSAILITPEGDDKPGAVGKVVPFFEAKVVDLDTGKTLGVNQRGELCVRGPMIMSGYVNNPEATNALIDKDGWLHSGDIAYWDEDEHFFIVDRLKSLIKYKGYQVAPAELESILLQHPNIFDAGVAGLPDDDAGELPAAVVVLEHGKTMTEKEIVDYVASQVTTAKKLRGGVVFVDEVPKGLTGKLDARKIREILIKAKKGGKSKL

The assay has as its target Luciferin 4-monooxygenase (Photinus pyralis) (UniProt P08659). Description: inhibition of purified Photinus pyralis luciferase – biochemical, luminescence, purified enzyme, 2006 set, primary screen (AID 1141).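 Note: cell-free assay with purified firefly luciferase at 100 ng per well in PBS; test concentration not given here.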 Particulars: purified firefly luciferase, SteadyGlo luminescence, 30 min; higher = more signal, called active from +8 up or from −8 down.
`CSCC[C@@H]1NC(=O)CC=C[C@@H](C)COC(=O)[C@H](C)COC1=O`: the z-score was -1.95. The value for `CC1(C)O[C@H]2O[C@H]([C@H](O)CON=C3[C@H]4CCn5c(=O)n(-c6ccccc6)c(=O)n5[C@H]4[C@H](O)[C@@H]4O[C@H]34)[C@H](O)[C@H]2O1` was 0.0158; that for `COc1cccc([C@H]2Oc3ccc(OC)cc3C(=NO[C@@H](C)c3cc(-c4c(C)cc(C)cc4C)no3)[C@@H]2O)c1` was 0.995; that for `CC(=O)OC[C@H]1O[C@H](C#CCCc2ccccc2)C=C[C@@H]1OC(C)=O` was -0.97. Turning to `CC(C)=CCCC(C)=CCON=C1C[C@@H](O)[C@@H](O)[C@@H]2[C@@H]3C(=O)N(C4CCCCC4)C(=O)[C@@H]3CC[C@H]12`, the z-score is -0.0223. As to `COC(=O)[C@H](C)NC(=O)CCC1CC(OC(=O)NCc2ccc3c(c2)OCO3)CC2(CCCC(COC(=O)NCCc3ccc(Cl)cc3)O2)O1` (stereo partly specified), the z-score is 0.839. As to `COC(=O)[C@H](C)NC(=O)CCC1CC(OC(=O)NCCc2ccc(F)cc2)CC2(CCCC(COC(=O)NCC3CCCCC3)O2)O1` (stereo partly specified), the z-score was 0.765. On to `CCN1C(=O)[C@H]2[C@H]3[C@H](O)[C@H](O)CC(=NO[C@H](C)c4cn([C@H](CO)Cc5ccccc5)nn4)[C@@H]3CC[C@H]2C1=O`, for which the z-score is 0.275. The same measure for `CCN1C(C)=C(C(=O)OC)[C@@H](c2ccccc2)N2C(=O)[C@](O)(C(=O)OC)CC(C(C)=O)=C12`: -0.695; for `C=CC[C@@H]1C=C[C@H](ON=C(C)CCN2CCCCc3nc(C)c(C)cc32)[C@@H](CO)O1`: 1.38; for `CC(C)=NOC(C)CN1CCCCc2nc(C)c(C)cc21` (stereo unspecified): -0.327.

On to `CCOC(=O)[C@H](Cc1ccccc1)NC(=O)CCC1CC(OC(=O)NCCc2ccc(F)cc2)CC2(CCCC(COC(=O)NCCOc3ccccc3)O2)O1` (stereo partly specified), for which the z-score was 0.46. The value for `Cc1ccc(S(=O)(=O)N[C@@H]2COC(=O)CC=C[C@@H](C)[C@H](NS(=O)(=O)c3ccc(C)cc3)COC(=O)[C@H](C)NC(=O)CC=C[C@H]2C)cc1` was -0.743; that for `CCOC(=O)CCN1C(=O)[C@H]2[C@H]3[C@H](O)[C@H](O)CC(=NOCC(C)C)[C@@H]3CC[C@H]2C1=O` was 0.826. The same measure for `CC(=O)OC[C@H]1O[C@H](CCON=C(C)CCN2CCCc3nc(C)c(C)cc32)C=C[C@@H]1OC(C)=O`: 0.591; for `Cc1cc2c(nc1C)CCCCN2CC(O)CN1CCCc2nc(-c3ccc(Br)cc3)ccc21` (stereo unspecified): -0.802; for `CC(C)(C)N1C(=O)[C@H]2[C@@H]3C(=CC[C@H]2C1=O)C(=O)[C@H]1O[C@H]1[C@H]3O`: -2.65. As to `CC(CCN1CCCc2nc(C)c(C)cc21)=NOC[C@@H](C)[C@H](OCc1ccccc1)C(C)C`, the z-score is -1.14. On to `CON=C(C)CCC(=O)OC[C@H]1O[C@H](C#Cc2ccccc2)C=C[C@@H]1Oc1ccc(C)cc1`, for which the z-score is -3.61.

Turning to `C[C@@H]1CC[C@@H](C(=O)O)N[C@H]1c1cccc(N2CCOCC2)c1`, the z-score is -1.34. `O=C1C2=CC[C@H]3C(=O)N(C4CCCCC4)C(=O)[C@H]3[C@H]2[C@H](O)[C@@H]2O[C@H]12`: the z-score is -0.389. Consider `CCOC(=O)[C@H](Cc1ccccc1)NC(=O)CCC1CC(OC(=O)NCCc2ccc(F)cc2)CC2(CCCC(COC(=O)NCc3cccc(C(F)(F)F)c3)O2)O1` (stereo partly specified), for which the z-score is 0.871. Take `O=C1[C@H]2[C@H]3[C@H](O)[C@H](O)CC(=NO[C@@H]4O[C@H](CO)[C@@H](O)[C@H](O)[C@H]4O)[C@H]3CC[C@H]2C(=O)N1C[C@@H]1CCCO1`: the z-score is 0.569. The same measure for `CC(CCC(=O)OC[C@H]1O[C@H](C#Cc2ccccc2)C=C[C@@H]1Oc1ccc(C)cc1)=NOC[C@@H](C)[C@H](OCc1ccccc1)C(C)C`: 1.03. With `C[C@@H]1CC[C@H]2C(=O)OC(Cc3ccccc3)CN2[C@H]1c1ccc(Br)cc1` (stereo partly specified), the z-score is -0.679.

Regarding `COC(=O)CC=C[C@@H](C)[C@@H](C=NOC[C@@H](O)COCc1ccco1)OC`, the z-score was -1.3. Consider `CCc1cc2c(nc1CC)CCN(CCC(C)=NOC[C@@H](C)[C@H](OCc1ccccc1)C(C)C)C2`, for which the z-score was -1.77.

As for `O=C1C2=CC[C@H]3C(=O)N(C[C@@H]4CCCO4)C(=O)[C@H]3[C@H]2[C@H](O)[C@@H]2O[C@H]12`, the z-score was -0.518. `CCOC(=O)CCN1C(=O)[C@H]2[C@H]3[C@H](O)[C@H](O)CC(=NNC(=O)OCC)[C@H]3CC[C@H]2C1=O`: the z-score was 0.303. The same measure for `COc1ccc2c(c1)O[C@@H](c1cccc(C(F)(F)F)c1)[C@H](O)C2=O`: 0.335; for `COC(=O)CC=C[C@@H](C)[C@@H](C=NOC(C)CN1CCCCc2nc(C)c(C)cc21)NS(=O)(=O)c1ccc(C)cc1` (stereo partly specified): 0.183; for `CCOC(=O)[C@H](Cc1ccccc1)NC(=O)CCC1CC(OC(=O)NCc2cccc3ccccc23)CC2(CCCC(COC(=O)NCCc3ccccc3OC)O2)O1` (stereo partly specified): 0.821. The value for `O=C1C=C[C@@H](O)[C@@H]2[C@@H]3C(=O)N(c4cccc(Oc5ccccc5)c4)C(=O)[C@@H]3CC[C@@H]12` was -0.57. Take `O=C1C=C[C@@H](O)[C@@H]2[C@@H]3C(=O)N(Cc4ccccc4)C(=O)[C@@H]3CC[C@@H]12`: the z-score is -0.505.

As to `COC(=O)[C@H](C)NC(=O)CCC1CC(OC(=O)NCc2ccc3c(c2)OCO3)CC2(CCCC(COC(=O)NCc3ccccc3)O2)O1` (stereo partly specified), the z-score is 0.464. As to `COc1ccc(COC(=O)NN=C2C[C@@H](O)[C@@H](O)[C@@H]3[C@@H]4C(=O)N(C(C)(C)C)C(=O)[C@@H]4CC[C@@H]23)cc1`, the z-score was 0.137.
